Bioassay records: PubChem, National Center for Advancing Translational Sciences (NCATS)
Mm-Cpn inhibitor: M. maripaludis TRiC chaperonin inhibition; purified Mm-Cpn ATPase, ADP Transcreener TR-FRET; Potency, µM (top dose mostly 76.9 µM), actives largely listed as inhibitors; 0.031% of 330,000 active; further: nearly all actives have a fitted effect of over 80% in size
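Compound-treated chaperonin, 25 nM final, turns over 10 uM ATP at 37°C for 30 min following a 10 min preincubation; ADP generated competes with ADP-d2 for Eu-cryptate antibody, lowering FRET.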
CCT chaperon mod: changes cytosolic chaperonin activity | purified chaperonin ATPase assay, HTRF ADP detection, 30 min | activity change, % (no concentration beside the values), hits read low | 0.3% of 360,000 active; in the data active means activity change below about -30%
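TRiC (40 or 20 nM final, by batch activity) in 30 mM Tris pH 7.4, 100 mM KCl, 5 mM MgCl2, 1 mM DTT was treated with compound at 76 uM single dose, then 10 uM ATP, 30 min at 37 °C. ADP was read by HTRF Transcreener.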
Abeta rescue: compounds reversing amyloid beta toxicity in yeast. yeast expressing A-beta42, growth rescue, OD600, 48 h; response scale: 0% DMSO, 100% iron-clioquinol control. Potency, µM (top dose mostly 46.1 µM), hits mostly activators. 0.063% of 410,000 active; further: nearly all actives have a fitted effect of over 55% in size
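Yeast A-beta toxicity model in growth medium with pinned compounds, 48 h at 30 C; growth read as absorbance at 600 nm. Normalized to FeCl3/clioquinol equimolar mix (positive) and DMSO (negative).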
FUS suppressor: suppressors of FUS proteinopathy in yeast | Potency, µM (top dose mostly 76.6 µM), most hits filed as activators | 0.24% of 390,000 active | S. cerevisiae FUS-expressing, growth rescue, OD600, 24 h | AID 1347120; further: nearly all actives have a fitted effect of over 55% in size
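FUS-expressing yeast, raffinose-pregrown, induced in 2% galactose minimal medium at OD 0.005; compounds in a dilution series, 24hr at 30C. Growth restoration read as absorbance at 600 nm. CP55940 positive control, DMSO negative.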
aSyn rescue: inhibitors of alpha-synuclein toxicity in yeast. Potency, µM (series often up to 46.1 µM), usual class: activators. AID 652106. Yeast expressing alpha-synuclein, growth rescue, BacTiter-Glo, 24 h. 0.14% of 370,000 active; further: nearly all actives have a fitted effect of over 65% in size
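Rescue of yeast growth: cells expressing toxic alpha-synuclein, induced in galactose at OD600 0.02, incubated with compound 24 h at 30 C. ATP luminescence quantified growth; inhibitors of toxicity appear as activators.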
TDP-43 yeast inh: TDP-43 toxicity inhibition in yeast | TDP-43 expressing yeast growth rescue, BacTiter-Glo, 24 h | Potency, µM (series often up to 46.1 µM), usual class: activators | 1.8% of 410,000 active; further: nearly all actives have a fitted effect of over 50% in size
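Yeast cells expressing TDP-43 under galactose induction are exposed to compounds for 24 hr at 30 deg C. BacTiter-Glo luminescence measures growth, so protective compounds score as activators.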
Of the large screens only hits and unclear results are named; the others gave an inactive call. Shown are actives, neighbours in structure and some others; about 2.3% of the full set was active somewhere. Unless noted, the call rests on the fitted dose curve; in most records, active means well fitted curve in the direction sought with a large enough effect; inconclusive means small, poorly fitted or top-dose-only effect, or another doubt; inactive means no such curve, though single readings can be large; an effect the other way counts as inactive or inconclusive.

CC(Nc1cc(N2CCNCC2)ccc1[N+](=O)[O-])c1ccccc1 (stereo not given)	none (no result: FUS suppressor)
C(=C\c1c[nH]c2ccccc12)/c1ccc2ccccc2n1	none (no result: Mm-Cpn inhibitor, CCT chaperon mod, Abeta rescue, FUS suppressor, TDP-43 yeast inh)
O=C1COc2ccccc2C(c2nnnn2Cc2ccccc2)N1Cc1cccs1 (stereo not given)	none (no result: Mm-Cpn inhibitor, CCT chaperon mod, Abeta rescue, aSyn rescue, TDP-43 yeast inh)
NS(=O)(=O)c1ccc(NC(=O)CSc2nnc(-c3cccs3)o2)cc1	none (no result: Mm-Cpn inhibitor, CCT chaperon mod, Abeta rescue, aSyn rescue, TDP-43 yeast inh)
O=C1C(=C(c2ccccc2)N2CCOCC2)Cc2ccccc21	TDP-43 yeast inh 12.6µM (no result: Mm-Cpn inhibitor)
Cc1nn(-c2ccccc2)c2sc(C(=O)N3CCN(C(c4ccccc4)c4ccc(Cl)cc4)CC3)cc12 (stereo not given)	none (no result: Mm-Cpn inhibitor, CCT chaperon mod, Abeta rescue, aSyn rescue, TDP-43 yeast inh)
COc1ccc(C/C(N)=N/OC(=O)Cc2ccccc2)cc1	TDP-43 yeast inh 16µM
COc1ccc(/C=N/Nc2ccc(C(=O)O)cc2)cc1OC	none
CCOC(=O)n1c(=O)n(Cc2ccc(Cl)cc2Cl)c2ccccc21	TDP-43 yeast inh 22.4µM
O=[N+]([O-])c1nn(-c2ccc3c(c2)OCCO3)n(O)c1=NCCCO	none
O=C(Nc1ccc(F)cc1)Nc1nc2ncccn2c1-c1ccc(F)cc1	none (no result: Mm-Cpn inhibitor, CCT chaperon mod, Abeta rescue, aSyn rescue, TDP-43 yeast inh)
CC(=O)Nc1nc2ncccn2c1-c1ccc(C)cc1	none (no result: Mm-Cpn inhibitor, CCT chaperon mod, Abeta rescue, aSyn rescue, TDP-43 yeast inh)
COc1ccccc1[C@H]1C(c2ccc(F)cc2)=NN(c2ccccc2)[C@@H]1CO	TDP-43 yeast inh 28µM
Cc1cc(=O)[nH]c(-n2nc(C)cc2C)n1	Abeta rescue inconclusive, aSyn rescue 28µM, TDP-43 yeast inh inconclusive
CCOc1ccc(C2c3c(-c4ccc(C)cc4)n[nH]c3C(=O)N2c2ccc(Cl)cc2)cc1 (stereo not given)	FUS suppressor inconclusive (no result: Mm-Cpn inhibitor, CCT chaperon mod, aSyn rescue)
O=S1(=O)c2ccc(Br)cc2OC[C@@H](c2ccccc2)N1Cc1cn(CCC2OCCCO2)nn1	none (no result: Mm-Cpn inhibitor, CCT chaperon mod, Abeta rescue, aSyn rescue, TDP-43 yeast inh)
Cc1cc(Nc2ccc(C)c(Cl)c2)n2nc(Cc3ccccc3)nc2n1	TDP-43 yeast inh 22µM (no result: Mm-Cpn inhibitor, CCT chaperon mod, aSyn rescue)
NS(=O)(=O)c1cccc(NC(=O)CCSc2ccccc2Cl)c1	none (no result: FUS suppressor)
CCOC(=O)[C@@]12CCC3=C1N(CCC3)C(=O)[C@H](CC(=O)NCc1cccs1)C2	none (no result: Mm-Cpn inhibitor, CCT chaperon mod, Abeta rescue, aSyn rescue, TDP-43 yeast inh)
COc1ccc(C(=O)n2nc(C)cc2Nc2ccccc2)cc1	TDP-43 yeast inh 35µM
COc1ccc(-c2cc(C)no2)cc1S(=O)(=O)N1CCOc2ccccc21	CCT chaperon mod -81
Clc1cccc(NCc2nnc(SCc3ccccc3)o2)c1	Mm-Cpn inhibitor inconclusive
COc1ccc(C(=O)/C=C/Nc2cc(C)on2)c(OC)c1	aSyn rescue 13µM, TDP-43 yeast inh inconclusive
CO[C@H]1C=CO[C@@]2(C)Oc3c(C)c(O)c4c(O)c(c(C=NN5CCN(C)CC5)c(O)c4c3C2=O)NC(=O)C(C)=CC=C[C@H](C)[C@H](O)[C@@H](C)[C@@H](O)[C@@H](C)[C@H](OC(C)=O)[C@@H]1C	FUS suppressor 17.8µM
O=C(OCC(=O)N1CCCC1=O)c1nc(Cl)c(Cl)c(Cl)c1Cl	TDP-43 yeast inh 25.1µM
CCCn1c2ccccc2c2cnn(CC(=O)NCCCOC)c(=O)c21	none
CC1CCCN(CCOCCOc2ccc(Cl)cc2Br)C1 (stereo not given)	FUS suppressor 7.1µM
CC1CCCN(c2nc3c(c(=O)n(C)c(=O)n3C)n2Cc2ccccc2)C1 (stereo not given)	TDP-43 yeast inh 17.8µM
COc1cccc(C(=O)Nc2nnc(-c3ccc(F)cc3)o2)c1	Abeta rescue inconclusive, aSyn rescue 10µM, TDP-43 yeast inh 7.1µM
COc1ccc(CNC(=O)C2CCCN(C(=O)c3cnn(-c4ccc(F)cc4)c3-n3cccc3)C2)cc1 (stereo not given)	none (no result: Mm-Cpn inhibitor, CCT chaperon mod)
CCCC1CCC2(CCCN2CCOC(=O)Nc2ccc(OC)cc2)CC1 (stereo not given)	none (no result: Mm-Cpn inhibitor, CCT chaperon mod, Abeta rescue, aSyn rescue, TDP-43 yeast inh)
CC(C)Cn1c(N)c(C(=O)COC(=O)c2c(O)c(Cl)cc(Cl)c2Cl)c(=O)n(C)c1=O	TDP-43 yeast inh 25µM
COc1ccc(N2CCN(c3ncnc4scc(-c5ccc(C)cc5)c34)CC2)cc1	TDP-43 yeast inh inconclusive
O=C(Oc1ccc(O)cc1)C12CC3CC(CC(C3)C1)C2	TDP-43 yeast inh 14µM
Cc1cc(C)cc(NS(=O)(=O)c2ccc3oc(=O)ccc3c2)c1	CCT chaperon mod -31, Abeta rescue inconclusive
Nc1nn(-c2ccccc2)c(N)c1N=Nc1ccc2c(c1)OCO2	TDP-43 yeast inh 18µM
